Laboratory results reported in the supplement of paper PMC4840960.

Tested on: E18 rat cortical neuron-glia co-culture
Test: fiber score / MBP score (myelination specific beyond OL differentiation) (ratio); higher = more myelination-specific MBP alignment
Conditions: 5 µM; treatment time: 8 days (DIV5-DIV13)
Summary of the method: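 Papain-dissociated primary E18 rat cortical co-cultures, plated at 20,000 cells/well on poly-d-lysine/laminin 96-well plates, were exposed to library compounds at 1 or 5 µM in myelination medium between DIV5 and DIV13. Following fixation in 4 % paraformaldehyde, cultures were stained for MBP, Olig2 and DAPI, and four 10X fields per well were analysed in duplicate wells. Values are the ratio of fiber score (continuous MBP fiber length per Olig2+ nucleus) to MBP score (thresholded MBP area × intensity per Olig2+ nucleus).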

Fiber score / MBP score, 0.97:
NS(=O)(=O)c1cc(C(=O)O)c(NCc2ccco2)cc1Cl [Furosemide]

Fiber score / MBP score, 0.665:
NC1CCN(c2nc3c(cc2F)c(=O)c(C(=O)O)cn3-c2ccc(F)cc2F)C1 (centres undefined) [Tosufloxacin]

Fiber score / MBP score, 0.623:
CC(=O)CC(c1ccccc1)c1c(O)c2ccccc2oc1=O (centres undefined) [Warfarin]

Fiber score / MBP score, 0.948:
COc1ccc(CC2c3cc(OC)c(OC)cc3CC[N+]2(C)CCC(=O)OCCCCCOC(=O)CC[N+]2(C)CCc3cc(OC)c(OC)cc3C2Cc2ccc(OC)c(OC)c2)cc1OC (centres undefined) [Atracurium]

Fiber score / MBP score, 0.628:
CC(c1cc2ccccc2s1)N(O)C(N)=O (centres undefined) [Zileuton]

Tested on: E18 rat cortical neuron-glia co-culture
Test: myelination (MBP fiber length per Olig2+ nucleus), % of 1 µM DAPT response (DMSO = 0) (% of DAPT); higher = more myelination, active = 50 or more
Conditions: 1 µM; treatment time: 8 days (DIV5-DIV13)
Summary of the method: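 Myelination, expressed as continuous straight MBP fiber length per Olig2+ nucleus, was normalised to 0.1 % DMSO as 0 and a 1 µM positive control as 100. The cultures were primary E18 rat cortical co-cultures dissociated with papain and plated at 20,000 cells/well on poly-d-lysine/laminin-coated 96-well plates. They received library compounds at 1 or 5 µM in myelination medium between DIV5 and DIV13. Analysis covered four 10X fields per well in duplicate wells after 4 % paraformaldehyde fixation and immunostaining for MBP and Olig2 with DAPI.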

myelination, inactive:
Cc1nc2n(c(=O)c1CCN1CCC(c3noc4cc(F)ccc34)CC1)CCCC2 [Risperidone] -7.71
CN(C)CCCSc1ccccc1NC(=O)/C=C/c1ccccc1 [Cinanserin] -5.83
CCCOc1ccc(C(=O)OCCN(CC)CC)cc1N [Proxymetacaine] 13.3
CC(=O)OCC(CCn1cnc2cnc(N)nc21)COC(C)=O [Famciclovir] -22.4
CN(C)CC/C=C1/c2ccccc2COc2ccc(CC(=O)O)cc21 [Olopatadine] -7.93
Nc1nc(Cl)nc2c1ncn2[C@@H]1O[C@H](CO)[C@@H](O)[C@H]1O [2-Chloroadenosine] -12.4
CCOC(=O)[C@H](CCc1ccccc1)N[C@@H](C)C(=O)N1Cc2ccccc2C[C@H]1C(=O)O [Quinapril] -0.422
O=C1c2c(O)cc(O)cc2O[C@H](c2ccc(O)c(O)c2)[C@H]1O [Distylin] -6.73
COc1ccc2[nH]c([S+]([O-])Cc3ncc(C)c(OC)c3C)nc2c1 (centres undefined) [Omeprazole] -8.06
CO[C@H]1/C=C/O[C@@]2(C)Oc3c(C)c(O)c4c(c3C2=O)C2=NC3(CCN(CC(C)C)CC3)NC2=C(NC(=O)/C(C)=C\C=C\[C@H](C)[C@H](O)[C@@H](C)[C@@H](O)[C@@H](C)[C@H](OC(C)=O)[C@@H]1C)C4=O [Rifabutin] -2.92
CCc1ccc(CCOc2ccc(CC3SC(=O)NC3=O)cc2)nc1 (centres undefined) [Pioglitazone] -2.52
CC(=O)OCC(=O)[C@@]1(O)CC[C@H]2[C@@H]3CCC4=CC(=O)CC[C@]4(C)[C@H]3C(=O)C[C@@]21C [Cortisone acetate] -45.2
C[C@]12CCC(=O)C=C1CC[C@@H]1[C@@H]2[C@@H](O)C[C@@]2(C)[C@H]1CC[C@]2(O)C(=O)CO [Hydrocortisone] -10.9
O=C(O)CCNC(=O)c1ccc(/N=N/c2ccc(O)c(C(=O)O)c2)cc1 [Balsalazide] -5.47
OCCOCCN1CCN(C2=Nc3ccccc3Sc3ccccc32)CC1 [Quetiapine hemifumarate] -10
COc1cc(N)c(Cl)cc1C(=O)NC1CCN(CCCOc2ccc(F)cc2)CC1OC (centres undefined) [Cisapride] -1.62
O=C(NCCN1CCOCC1)c1ccc(Cl)cc1 [Moclobemide] -22.1
CCC(=O)NS(=O)(=O)c1ccc(-c2c(-c3ccccc3)noc2C)cc1 [Parecoxib] -22.9
COc1cc(CNC(=O)CCCC/C=C\C(C)C)ccc1O [Zucapsaicin] -19.7
CC(C)c1ccc2oc3nc(N)c(C(=O)O)cc3c(=O)c2c1 [Amlexanox] -13.2
NS(=O)(=O)c1cc2c(cc1C(F)(F)F)NCNS2(=O)=O [Hydroflumethiazide] -2.17
CN(C)CCCN1c2ccccc2Sc2ccc(Cl)cc21 [Chlorpromazine] 8.68
Cc1ncc([N+](=O)[O-])n1CC(O)CCl (centres undefined) [Ornidazole] -14.7
Cc1cc2c(s1)Nc1ccccc1N=C2N1CCN(C)CC1 [Olanzapine] -0.209
Cc1cn([C@H]2C=C[C@@H](CO)O2)c(=O)[nH]c1=O [Stavudine] -12.8
CC1=C(C/C=C(\C)CCC[C@H](C)CCC[C@H](C)CCCC(C)C)C(=O)c2ccccc2C1=O [Phylloquinone] -4.4
CCOC(=O)c1ncn2c1CN(C)C(=O)c1cc(F)ccc1-2 [Flumazenil] -6.81
CCc1oc2ccccc2c1C(=O)c1cc(Br)c(O)c(Br)c1 [Benzbromarone] -8.31
C[C@H]1COc2c(C3(N)CC3)c(F)cc3c(=O)c(C(=O)O)cn1c23 [Pazufloxacin] -22.4
O=C(O)CCc1nc(-c2ccccc2)c(-c2ccccc2)o1 [Oxaprozin] -17
CCc1cccc2c3c([nH]c12)C(CC)(CC(=O)O)OCC3 (centres undefined) [Etodolac] -10.5
CCN1CCCC1CNC(=O)c1cc(S(N)(=O)=O)ccc1OC (centres undefined) [Sulpiride] -10.3
CC1(C)O[C@@H]2C[C@H]3[C@@H]4C[C@H](F)C5=CC(=O)C=C[C@]5(C)[C@@]4(F)[C@@H](O)C[C@]3(C)[C@]2(C(=O)CO)O1 [Fluocinolone Acetonide] 22.3
CC(=O)O[C@H]1C[C@@H]2CC[C@@H]3[C@H](CC[C@@]4(C)[C@H]3C[C@H]([N+]3(C)CCCCC3)[C@@H]4OC(C)=O)[C@@]2(C)C[C@@H]1N1CCCCC1 [Vecuronium Bromide] -15.8
NC1CCN(c2nc3c(cc2F)c(=O)c(C(=O)O)cn3-c2ccc(F)cc2F)C1 (centres undefined) [Tosufloxacin] -12.3
CC(=O)CC(c1ccccc1)c1c(O)c2ccccc2oc1=O (centres undefined) [Warfarin] -6.64
NS(=O)(=O)c1cc(C(=O)O)c(NCc2ccco2)cc1Cl [Furosemide] -9.91
COc1ccc(CC2c3cc(OC)c(OC)cc3CC[N+]2(C)CCC(=O)OCCCCCOC(=O)CC[N+]2(C)CCc3cc(OC)c(OC)cc3C2Cc2ccc(OC)c(OC)c2)cc1OC (centres undefined) [Atracurium] -11.6
CC(c1cc2ccccc2s1)N(O)C(N)=O (centres undefined) [Zileuton] -6.73
